# Data: PubChem BioAssay (NCI)
# About 83,000 compounds went through this panel and 20% of them were active in at least one assay; those are over-represented in the sample as a whole.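 A percent growth of 40 corresponds to 60% growth inhibition; 0 means no net growth; -100 means all cells died. Active threshold: below 10.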 A number with no mark means an inactive call. The source made the active and inactive calls.
# Test system: SK-MEL-5 melanoma
# Assay: NCI-60 one-dose screen, 48 h (100 = growth as untreated, 0 = no growth, -100 = all killed)
# Conditions: 10 µM unless noted
row,Compound,growth
1,CC(C)(C)c1cc(-c2nc3ccc(N4CCN(CCO)CC4)cc3[nH]2)cc(C(C)(C)C)c1O,74%
2,Clc1ccc(/C=C/c2nc(N3CCOCC3)c3nc(Cl)c(Cl)cc3n2)cc1,90.2%
3,CCOC(=O)/C=C\C(=O)NC(N)=O,105%
4,CCC#CC[C@H]1C/C=C2/C(=O)C=C[C@@H]2C/C=C\CCCC(=O)O1,-85.6% (active)
5,O=C(Cc1c(F)cccc1Cl)Nc1ccc(S(=O)(=O)Nc2ncccn2)cc1,100%
6,C=CCc1cc(Cl)cc2c(OC(C)=O)c(C(C)=O)c(-c3ccccc3)nc12,105%
7,Cc1c(C(=O)NCc2ccccc2)[n+](=O)c2cc(F)ccc2n1[O-],86.7%
8,C=CCOc1cccc(/C=C/C(=O)c2sc(Nc3cccnc3)nc2C)c1,74.9%
9,COc1ccc(C(=O)c2cc(OC)c(OC)c(OC)c2)cc1/C=C/C(=O)c1ccc2c(c1)OCO2,8.97% (active)
10,CCN(CC)S(=O)(=O)c1ccc2[nH]c(=O)cc(C(=O)Nc3ccc(OC)cc3OC)c2c1,111%
11,O=C(Nc1cc(C(F)(F)F)cc(C(F)(F)F)c1)Nc1ccc(OCc2nnc(-c3ccc(Cl)cc3)o2)c(F)c1,-29.6% (active)
12,O=C1CCCCN1CCCCC#Cc1ccccc1C#Cc1ccccn1,98.2%
13,COc1ccc2c(c1)C=CC(C#N)N2C(=O)c1ccccc1 (stereo not drawn),-6.27% (active)
14,CC1(C)OC2COC3(C(=O)O)OC(C)(C)OC3C2O1 (stereo not drawn),102%
15,COc1cc(C2C=C(C)N=C3SC(C)=NN32)cc(OC)c1OC (stereo not drawn),101%
16,O=C(/C=C/CN1CCOCC1)Nc1cc2c(Nc3cccc(Cl)c3F)ncnc2cc1OCCOC(F)F,86.9%
17,Cc1oc2nc[nH]c(=O)c2c1C(=O)/C=C/c1ccc(Cl)cc1,37.5%
18,CCn1cc(C2NC(=O)c3cc(F)ccc3N2)c2cccc(Cl)c21 (stereo not drawn),19.3%
19,CN(C)C/C=C/C(=O)Nc1cc2c(Nc3ccc(F)c(Cl)c3F)ncnc2cc1OCCOC(F)F,37.5%
20,CC(=O)Nc1ccc2c(c1)/C(=C\C=C/c1ccc([N+](C)(C)C)cc1)c1ccccc1-2,36.1%

row,Compound,growth
1,c1ccc([P+](CCC[P+](c2ccccc2)(c2ccccc2)c2ccccc2)(c2ccccc2)c2ccccc2)cc1,75.1%
2,COc1ccc2c(c1)NC(=O)CN2c1nc(C)nc2ccccc12,-34.8% (active)
3,CCCCCC/C=C\CCCCCCCCOc1ccc(CCOP(=O)(O)OCC[N+](C)(C)C)cc1,84.9%
4,O=C(Nc1ccc(I)cc1)c1cc([N+](=O)[O-])ccc1O,-0.402% (active)
5,NC(=O)c1c(NC(=O)c2ccc3c(c2)OCO3)sc2c1CCC(=O)C2,-94.2% (active)
6,O=C(CNC(=O)c1cccc2ccccc12)Nc1ccccc1Oc1ccccc1,-33.1% (active)
7,COC12CC(=O)C(C(C)=O)=C(O)C1(C)c1c(O)c(C)c(O)c(C(C)=O)c1O2 (stereo not drawn),46.1%
8,O=S(=O)(NCCCNc1nccc(-c2c(-c3ccccc3)nc3sccn23)n1)c1ccc(F)cc1,14.3%
9,CCCCOc1nc2c(C)cccc2cc1C1CNC(=O)c2ccccc2N1 (stereo not drawn),43.4%
10,C=CCN=C1NC(=O)/C(=C/c2cc(C(C)(C)C)c(O)c(C(C)(C)C)c2)S1,49.3%
11,Nc1nc(-c2ccccc2)cs1,102%
12,CC[C@H](C)[C@@H]1NC(=O)[C@H]([C@@H](C)O)NC(=O)C(Cc2ccccc2)NC(=O)[C@@H]2CCCN2C(=O)C(C(C)C)NC(=O)C(Cc2ccccc2)NC(=O)CNC(=O)[C@@H]2CCCN2C1=O (stereo partly drawn),64.8%
13,CCN(CC)CCSc1c2ccc(Cl)cc2nc2ccc(OC)cc12,103%
14,Cc1cc2c(C(C)C)c(O)c(O)c(C=NCCCCC(=O)O)c2c(O)c1-c1c(C)cc2c(C(C)C)c(O)c(O)c(C=NCCCCC(=O)O)c2c1O,49.4%
15,COc1ccc(Cn2cc(COc3cc(/C=C/C(=O)c4cc(OC)c(OC)c(OC)c4)ccc3OC)nn2)cc1,80.2%
16,Cc1ccc(C2=NN(c3ccc(S(=O)(=O)NC(=O)NCc4ccccc4)cc3)C(c3ccc(N(C)C)cc3)C2)c(C)c1 (stereo not drawn),12.2%
17,c1ccc2c(c1)Oc1ccccc1C2C1c2ccccc2Oc2ccccc21,100%
18,COc1ccc(S(=O)(=O)Nc2cc(/C=C\c3cc(OC)c(OC)c(OC)c3)cc(OC)c2OC)cc1OC,23.7%
19,COC1=CC(c2ccc[nH]2)=N/C1=C\c1[nH]c(C)c(CCCn2cc(CCCCCCCCC[C@@H]3Cc4cc(O)ccc4C4CC[C@]5(C)[C@@H](O)CC[C@H]5C43)nn2)c1C (stereo partly drawn),35.5%

# Test system: UACC-62 melanoma
# Assay: as above
# Conditions: 10 µM unless noted
row,Compound,growth
1,CC(C)(C)c1cc(-c2nc3ccc(N4CCN(CCO)CC4)cc3[nH]2)cc(C(C)(C)C)c1O,26.7%
2,Clc1ccc(/C=C/c2nc(N3CCOCC3)c3nc(Cl)c(Cl)cc3n2)cc1,106%
3,CCOC(=O)/C=C\C(=O)NC(N)=O,99.3%
4,CCC#CC[C@H]1C/C=C2/C(=O)C=C[C@@H]2C/C=C\CCCC(=O)O1,-17.6% (active)
5,O=C(Cc1c(F)cccc1Cl)Nc1ccc(S(=O)(=O)Nc2ncccn2)cc1,107%
6,C=CCc1cc(Cl)cc2c(OC(C)=O)c(C(C)=O)c(-c3ccccc3)nc12,101%
7,Cc1c(C(=O)NCc2ccccc2)[n+](=O)c2cc(F)ccc2n1[O-],104%
8,C=CCOc1cccc(/C=C/C(=O)c2sc(Nc3cccnc3)nc2C)c1,59.9%
9,COc1ccc(C(=O)c2cc(OC)c(OC)c(OC)c2)cc1/C=C/C(=O)c1ccc2c(c1)OCO2,-63.5% (active)
10,CCN(CC)S(=O)(=O)c1ccc2[nH]c(=O)cc(C(=O)Nc3ccc(OC)cc3OC)c2c1,103%
11,O=C(Nc1cc(C(F)(F)F)cc(C(F)(F)F)c1)Nc1ccc(OCc2nnc(-c3ccc(Cl)cc3)o2)c(F)c1,27.7%
12,O=C1CCCCN1CCCCC#Cc1ccccc1C#Cc1ccccn1,83.9%
13,COc1ccc2c(c1)C=CC(C#N)N2C(=O)c1ccccc1 (stereo not drawn),26.3%
14,CC1(C)OC2COC3(C(=O)O)OC(C)(C)OC3C2O1 (stereo not drawn),97.7%
15,COc1cc(C2C=C(C)N=C3SC(C)=NN32)cc(OC)c1OC (stereo not drawn),107%
16,O=C(/C=C/CN1CCOCC1)Nc1cc2c(Nc3cccc(Cl)c3F)ncnc2cc1OCCOC(F)F,72%
17,Cc1oc2nc[nH]c(=O)c2c1C(=O)/C=C/c1ccc(Cl)cc1,18.2%
18,CCn1cc(C2NC(=O)c3cc(F)ccc3N2)c2cccc(Cl)c21 (stereo not drawn),28.2%
19,CN(C)C/C=C/C(=O)Nc1cc2c(Nc3ccc(F)c(Cl)c3F)ncnc2cc1OCCOC(F)F,28.9%
20,CC(=O)Nc1ccc2c(c1)/C(=C\C=C/c1ccc([N+](C)(C)C)cc1)c1ccccc1-2,100%

row,Compound,growth
1,c1ccc([P+](CCC[P+](c2ccccc2)(c2ccccc2)c2ccccc2)(c2ccccc2)c2ccccc2)cc1,62.5%
2,COc1ccc2c(c1)NC(=O)CN2c1nc(C)nc2ccccc12,35.7%
3,CCCCCC/C=C\CCCCCCCCOc1ccc(CCOP(=O)(O)OCC[N+](C)(C)C)cc1,71.1%
4,O=C(Nc1ccc(I)cc1)c1cc([N+](=O)[O-])ccc1O,0.385% (active)
5,NC(=O)c1c(NC(=O)c2ccc3c(c2)OCO3)sc2c1CCC(=O)C2,-37.8% (active)
6,O=C(CNC(=O)c1cccc2ccccc12)Nc1ccccc1Oc1ccccc1,21.3%
7,COC12CC(=O)C(C(C)=O)=C(O)C1(C)c1c(O)c(C)c(O)c(C(C)=O)c1O2 (stereo not drawn),40.6%
8,O=S(=O)(NCCCNc1nccc(-c2c(-c3ccccc3)nc3sccn23)n1)c1ccc(F)cc1,23.1%
9,CCCCOc1nc2c(C)cccc2cc1C1CNC(=O)c2ccccc2N1 (stereo not drawn),29.1%
10,C=CCN=C1NC(=O)/C(=C/c2cc(C(C)(C)C)c(O)c(C(C)(C)C)c2)S1,63.8%
11,Nc1nc(-c2ccccc2)cs1,107%
12,CC[C@H](C)[C@@H]1NC(=O)[C@H]([C@@H](C)O)NC(=O)C(Cc2ccccc2)NC(=O)[C@@H]2CCCN2C(=O)C(C(C)C)NC(=O)C(Cc2ccccc2)NC(=O)CNC(=O)[C@@H]2CCCN2C1=O (stereo partly drawn),65.6%
13,CCN(CC)CCSc1c2ccc(Cl)cc2nc2ccc(OC)cc12,93.2%
14,Cc1cc2c(C(C)C)c(O)c(O)c(C=NCCCCC(=O)O)c2c(O)c1-c1c(C)cc2c(C(C)C)c(O)c(O)c(C=NCCCCC(=O)O)c2c1O,59.2%
15,COc1ccc(Cn2cc(COc3cc(/C=C/C(=O)c4cc(OC)c(OC)c(OC)c4)ccc3OC)nn2)cc1,70.1%
16,Cc1ccc(C2=NN(c3ccc(S(=O)(=O)NC(=O)NCc4ccccc4)cc3)C(c3ccc(N(C)C)cc3)C2)c(C)c1 (stereo not drawn),54.7%
17,c1ccc2c(c1)Oc1ccccc1C2C1c2ccccc2Oc2ccccc21,86.7%
18,COc1ccc(S(=O)(=O)Nc2cc(/C=C\c3cc(OC)c(OC)c(OC)c3)cc(OC)c2OC)cc1OC,37.3%
19,COC1=CC(c2ccc[nH]2)=N/C1=C\c1[nH]c(C)c(CCCn2cc(CCCCCCCCC[C@@H]3Cc4cc(O)ccc4C4CC[C@]5(C)[C@@H](O)CC[C@H]5C43)nn2)c1C (stereo partly drawn),12.9%
